The list is not random: actives were taken first. Their share in the collection is about 9.2%.
SMN2 splice up: SMN2 splice variant enhancement. HEK293 SMN2-luciferase splicing reporter, luminescence, 30-36 h. Potency, µM (doses to about 46.1 µM), for the others: at the top dose activity change, positive = activation, actives largely listed as activators. hit rate 2.8% among 210,000. AID 1458; also: % of control where 0% means no effect; nearly all actives have a fitted effect of over 55% in size
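HEK293 cells carry an SMN2 minigene-luciferase reporter in which exon 7 inclusion puts luciferase in frame. Cells were seeded at 2000 cells/well, attached for 10-12 hours, then exposed to compounds for 30-36 hours at 37C before ONE-Glo luminescence.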
FLuc modulator: inhibits or activates purified firefly luciferase, miR-21 counter-screen; P08659; purified FLuc, Km substrates, luminescence inhibition; Potency, µM (titrated, usually from 57.5 µM), for the others: at the highest dose activity change, negative = inhibition, actives largely listed as inhibitors; hit rate 6.9% among 360,000; AID 588342;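 also: plate controls were vehicle for no effect and reference inhibitor for full effect; nearly all actives have a fitted effect of over 55% in size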
Target sequence (P08659 whole entry, looked up): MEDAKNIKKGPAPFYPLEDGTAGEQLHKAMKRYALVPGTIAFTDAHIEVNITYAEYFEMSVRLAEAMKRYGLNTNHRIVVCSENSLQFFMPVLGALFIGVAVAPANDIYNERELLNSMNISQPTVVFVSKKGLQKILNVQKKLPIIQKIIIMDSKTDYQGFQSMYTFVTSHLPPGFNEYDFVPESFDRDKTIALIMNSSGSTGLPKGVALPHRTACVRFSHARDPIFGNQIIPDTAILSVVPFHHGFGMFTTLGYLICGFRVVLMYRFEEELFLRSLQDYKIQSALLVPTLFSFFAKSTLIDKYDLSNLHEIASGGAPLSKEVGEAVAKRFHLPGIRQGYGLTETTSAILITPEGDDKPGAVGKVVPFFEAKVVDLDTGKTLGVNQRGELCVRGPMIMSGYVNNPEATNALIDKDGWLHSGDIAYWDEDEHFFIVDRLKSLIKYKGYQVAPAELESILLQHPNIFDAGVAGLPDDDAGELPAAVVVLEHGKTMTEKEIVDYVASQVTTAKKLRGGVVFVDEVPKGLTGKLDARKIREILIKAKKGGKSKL
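Purified P. pyralis luciferase (10nM final) with 10uM D-luciferin and 10uM ATP (Km levels) in 50mM Tris acetate pH 7.5, 10mM Mg acetate, 0.01% Tween-20, 0.05% BSA; qHTS 6-point titration, ~60 µM downward; luminescence read.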
NPC1 promoter act: NPC1 promoter activation; Huh7 NPC1 promoter luciferase reporter, 24 h; Potency, µM (series often up to 9.22 µM), for the others: at the highest dose activation, hits mostly activators; hit rate 2.4% among 320,000; AID 485313; also: % of control where 0% means no effect; nearly all actives have a fitted effect of over 60% in size
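Huh7 reporter cells (NPC1 promoter driving luciferase) are dosed with compound for 24 h at 37 °C, 5% CO2; luciferase detection reagent is then added and luminescence measured after 10 min at ambient temperature.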
ELG1 genotox: genotoxicity induction in ELG1-luciferase HEK293T cells | HEK293T ELG1-luciferase reporter, luminescence, 16 h | Potency, µM (series often up to 46 µM), for inactives: top-dose activity change, positive = activation, actives largely listed as activators | hit rate 1.3% among 330,000 | AID 504466; also: % of control where 0% means no effect; nearly all actives have a fitted effect of over 60% in size
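Screening used a luciferase reporter fused to human ELG1 in HEK293T cells. Luminescence was read on a CCD plate imager after 16 hr exposure and 30 min ONE-Glo incubation.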
Rab9 prom act: activates the Rab9 promoter; Huh7 Rab9 promoter-luciferase reporter, luminescence, 24 h; Potency, µM (doses to about 9.22 µM), inactives show top-dose activation, negative = inhibition, most hits filed as activators; hit rate 2.8% among 320,000; also: % of control where 0% means no effect; nearly all actives have a fitted effect of over 60% in size
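Luminescence read-out: Huh7 cells stably expressing Rab9-luciferase, treated 24 h with compound at 37 °C, then lysed with luciferase reagent for 10 min at ambient before reading.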
ELG1 repair inh: ELG1-dependent DNA repair inhibition; HEK293T ELG1-luciferase reporter, luminescence, 16 h; DNA damage induced by 5-fluorouridine; hit rate 2.3% among 330,000; Potency, µM (highest dose often 46.1 µM), for the others: at the highest dose activity change, negative = inhibition, hits mostly inhibitors; also: % is scaled to controls: 0 for no effect and ±100 for the full control effect; nearly all actives have a fitted effect of over 55% in size
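Quantitative HTS, concentration-response format. 2,000 cells/well co-treated with 5-fluorouridine and compound, 16 hr in 5% CO2 at 37 °C; ONE-Glo luminescence read after 30 min.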
* hit, by the source's call; ? = inconclusive; . = no result given; [ ] = another dose, or the depositor's remark. Calls follow the shape of the dose curve; as a rule, active = well fitted curve in the direction sought with a large enough effect; inconclusive = small, poorly fitted or top-dose-only effect, or another doubt; inactive = no such curve, though single readings can be large; an effect the other way counts as inactive or inconclusive. Potency is read from the fitted curve at half-maximal effect.

SMILES	SMN2 splice up	FLuc modulator	NPC1 promoter act	ELG1 genotox	Rab9 prom act	ELG1 repair inh
Cc1ccc(C(=O)NCC(=O)N2CCCCCCC2)cc1	.	-16%	17%	11%	23%	?
Cc1ccc(OCC(=O)Nc2ccc(C)c(F)c2)c([N+](=O)[O-])n1	.	9.5µM*	2.2µM*	?	2µM*	?
CCOc1cc(CNc2ccc(N3CCCC3)cc2)cc(Cl)c1OC	-3%	27µM*	13%	10%	20%	?
CCN(CC)C(=O)CSc1ncnc2sc(-c3ccccc3)cc12	-10%	11µM*	?	?	2.8µM*	?
Clc1ccsc1-c1ccc2ccccc2n1	?	11µM*	?	?	?	?
Cc1nn(C)c(C)c1S(=O)(=O)N(CC(=O)NCCCN1CCC(C)CC1)c1ccc(C(C)C)cc1	.	5%	1%	4%	-8%	?
Cc1nn(Cc2ccccc2)c(Cl)c1/C=C/C(=O)OC(C)C(=O)N1CCCC1 (centres undefined)	1%	-1%	0%	-6%	2%	?
Cc1ccc(-n2ncc3c2CCCC3NC(=O)CCc2cnccn2)cc1C (centres undefined)	.	-5%	5%	-5%	-2%	-27%
Cc1cc(C)c(S(=O)(=O)Nc2cccc(S(=O)(=O)N3CCOCC3)c2)c(C)c1	.	0%	5%	-6%	-1%	2%
Nc1ccc2nc(-c3ccccc3)[nH]c2c1	18µM*	7.6µM*	3.2µM*	?	3.2µM*	?
O=C(Nc1ccc2nc(-c3cccnc3)[nH]c2c1)C1CCCCC1	4%	12µM*	8%	1%	14%	-13%
CN(c1ccc(F)cc1)S(=O)(=O)N1CCCC(C(=O)NCc2cccc(Br)c2)C1 (centres undefined)	.	1%	.	.	.	.
COC(=O)c1ccc2nc(NC(=O)C(C)(C)C)sc2c1	-91%	0.43µM*	?	?	0.28µM*	?
Cc1ccc(-n2c(Cl)c(Cl)nc(Cl)c2=O)cc1	-111%	-12%	-31%	-20%	-44%	6.5µM*
CCOc1ccc(NC(=O)/C(C=Nc2ccccc2)=C(\C)O)cc1	.	12µM*	-2%	-9%	3%	8%
COc1ccc(C(=O)Nc2cccc(-c3ccc(N4CCOCC4)nn3)c2)cc1	.	2.4µM*	?	2%	4µM*	?
Cc1cc(N2CCOCC2)nc2ccc(NC(=O)CCC(=O)N3CCN(c4ccccc4F)CC3)cc12	.	6µM*	?	?	4µM*	?
Cc1c(C)c2cc3c(c(C)c2oc1=O)OCN(CCc1ccc(F)cc1)C3	5%	-4%	.	.	.	.
COCCCNC(=O)c1ccccc1Oc1ccccc1	-11%	2%	0%	0%	-4%	0%
COc1cc(OC)cc(C(=O)Nc2cccc(-c3cn4ccsc4n3)c2)c1	.	6µM*	.	.	.	.
Cc1cccc(OCC(=O)Nc2cccc(-c3nc4ccccc4s3)c2)c1	3.2µM*	6µM*	.	.	.	.
COc1c(C)cccc1C(=O)NCCCNC(=O)c1ccc(C)nc1	.	3%	-3%	2%	18%	-4%
Cc1ccc(-n2sc3ccccc3c2=O)cc1S(=O)(=O)N1CCCCC1	-17%	19µM*	1%	-8%	8%	-3%
CC(=O)NNc1nc2ccccc2s1	-24%	3%	1%	-1%	4%	1%
COc1cc(/C=C/c2nc3ccccc3c(=O)[nH]2)cc(OC)c1OC	.	?	-5%	12%	0%[1.84 µM]	35%
SMILES	SMN2 splice up	FLuc modulator	NPC1 promoter act	ELG1 genotox	Rab9 prom act	ELG1 repair inh
N=c1nc(N)nc(N)n1-c1ccc(S(N)(=O)=O)cc1	-13%[9.22 µM]	.	.	.	.	.
COc1cc(OC)c(OC)cc1CNC(=O)c1cccc(S(=O)(=O)N2CCc3ccccc3C2)c1	.	0%	-32%	-8%	-35%	?
CCN(C(=O)CSc1nnc(CNc2cccc(OC)c2)n1C1CCCCC1)C1CCS(=O)(=O)C1 (centres undefined)	.	-1%	-1%	0%	11%	-3%
COc1ccc(COC(=O)C2=C(C)NC(=O)NC2c2ccc(OC)cc2)cc1 (centres undefined)	.	-5%	10%	-17%	-1%	?
COc1ccc(-n2cnc3cc(N)ccc32)cc1	14µM*	?	26%	?	20%	?
O=C(COc1cccc2c1CCN(Cc1ccc(Br)cc1)C2=O)NCc1ccco1	-26%	-2%	-2%	-11%	1%	18µM*
C(=N\n1cnnc1)/c1ccc2ncccc2c1	-7%	3%	-6%	0%	4%	16%
Cc1ccc(C(=O)NNC(=O)c2ccco2)cc1	13µM*	17µM*	?	?	?	?
CC(=O)CCc1ccc(OCCCOc2cccc3cccnc23)cc1	.	21µM*	5%	3%	0%	-15%
CC(C)Oc1ccc(CNC(=O)CCCN2C(=O)c3cccnc3Oc3ccc(Cl)cc32)cc1	.	0%	.	.	.	.
O=C1c2ccccc2-c2nnc(-c3ccccc3)cc21	?	0.48µM*	1.3µM*	9%	0.56µM*	?
CC(=O)N1N=C(c2ccccc2)CC1c1cn(C)c2ccccc12 (centres undefined)	14%	19µM*	-1%	?	-5%	?
COc1ccccc1CCNC(=O)CCc1c(C)c2cc3c(C)coc3c(C)c2oc1=O	10%	3%	.	.	.	.
CC(C)C(=O)OC/C(O)=C(\C#N)c1nc2ccccc2[nH]1	11%	-7%	-4%	-1%	-6%	-9%
COC(=O)c1sc(NC(=O)c2ccoc2C)nc1C	22µM*	?	29%	?	?	-24%
O=C(N/N=C/c1cc(O)ccc1Br)c1cccnc1	.	?	-35%	?	-36%	?
COc1ccccc1/C=C/C(=O)NC(=S)Nc1ccccn1	.	11µM*	?	23µM*	14%	?
Nc1nc(SCc2ccccc2Cl)[nH]c(=O)c1-c1ccccc1	-4%	-1%	0%	-3%	-6%	12%
O=C(Cn1cc(SCc2c(F)cccc2Cl)c2ccccc21)N1CCCC1	.	17µM*	.	.	.	.
COC(CNC(=O)c1ccc2nc(-c3ccccc3)c(-c3ccccc3)nc2c1)OC	-10%	-14%	-2%	-4%	-3%	?

Screens as filed in PubChem.
